Reference: PubChem BioAssay (EPA / NIEHS)
Results filed as inconclusive are left out. More than one record can exist for a structure, and the calls need not agree. The source made the active and inactive calls. How the source made its calls, unless noted: active means hit-call score of the fitted dose curve at least 0.9, where 1 is the maximum; inactive means score below 0.9.

Assays:
[1] = target: human RAR-related Orphan Receptor gamma (RORg), RORC (gene 6097) (UniProt P51449); test: ATG_RORg_TRANS: Attagene TRANS-FACTORIAL HepG2 Assay for human RAR-related Orphan Receptor gamma (RORg) (AID 2283011; active means hit-call score of the fitted dose curve at least 0.9, where 1 is the maximum)
Sequence of human RAR-related Orphan Receptor gamma (RORg), RORC (gene 6097) (P51449 whole entry, looked up, the tested form may be a part): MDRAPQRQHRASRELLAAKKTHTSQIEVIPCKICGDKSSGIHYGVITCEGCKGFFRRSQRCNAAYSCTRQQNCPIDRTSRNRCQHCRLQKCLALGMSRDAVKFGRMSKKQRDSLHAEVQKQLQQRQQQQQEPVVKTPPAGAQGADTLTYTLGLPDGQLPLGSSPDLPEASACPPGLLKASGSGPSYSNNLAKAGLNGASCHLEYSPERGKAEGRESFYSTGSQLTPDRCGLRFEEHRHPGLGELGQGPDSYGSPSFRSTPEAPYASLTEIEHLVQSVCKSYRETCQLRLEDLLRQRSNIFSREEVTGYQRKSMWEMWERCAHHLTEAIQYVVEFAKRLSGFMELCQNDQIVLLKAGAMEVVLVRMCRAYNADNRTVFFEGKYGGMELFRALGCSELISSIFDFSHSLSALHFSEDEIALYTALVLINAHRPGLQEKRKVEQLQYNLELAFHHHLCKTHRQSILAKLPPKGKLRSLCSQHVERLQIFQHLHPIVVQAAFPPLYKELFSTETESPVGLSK
Method in brief: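 Reporter transcripts from a transfected RORg-GAL4 chimera in HepG2 cells were quantified 24 h after dosing by RT-PCR, 6-FAM labelling, HpaI digestion and capillary electrophoresis; increases over DMSO baseline were fitted.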

[2] = target: human Thyroid Receptor alpha (THRa1), THRA (gene 7067) (UniProt P10827); test: ATG_THRa1_TRANS: Attagene TRANS-FACTORIAL HepG2 Assay for human Thyroid Receptor alpha (THRa1) (AID 2283014; active means hit-call score of the fitted dose curve at least 0.9, where 1 is the maximum)
Sequence of human Thyroid Receptor alpha (THRa1), THRA (gene 7067) (P10827 whole entry, looked up, the tested form may be a part): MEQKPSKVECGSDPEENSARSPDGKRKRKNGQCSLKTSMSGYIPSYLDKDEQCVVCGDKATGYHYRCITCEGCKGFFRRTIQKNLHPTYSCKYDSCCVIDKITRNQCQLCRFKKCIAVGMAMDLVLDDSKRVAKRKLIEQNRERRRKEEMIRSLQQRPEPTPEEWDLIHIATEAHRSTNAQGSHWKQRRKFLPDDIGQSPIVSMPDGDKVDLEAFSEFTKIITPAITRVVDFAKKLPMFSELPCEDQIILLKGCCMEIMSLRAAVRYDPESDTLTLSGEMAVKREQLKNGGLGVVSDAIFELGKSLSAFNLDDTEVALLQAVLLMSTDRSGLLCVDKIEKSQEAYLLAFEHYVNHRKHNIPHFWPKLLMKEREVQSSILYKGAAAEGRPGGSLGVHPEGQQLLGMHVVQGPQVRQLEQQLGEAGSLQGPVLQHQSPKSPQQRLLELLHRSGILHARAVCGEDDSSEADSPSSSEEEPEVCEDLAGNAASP
Method in brief: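 Transcripts from GAL4-UAS-driven reporters, measured after 24 h compound exposure by RT-PCR plus capillary electrophoresis of 6-FAM-labeled fragments, were fitted for gain of signal relative to DMSO. Cells: transiently transfected HepG2 expressing NR-Gal4 chimeras.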

[3] = read-out: E-selectin (Homo sapiens) (UniProt P16581); test: BSK_3C_Eselectin: BioMAP Diversity Plus: 3C Assay for Eselectin Biomarker Activity (AID 2283015); conditions: primary human endothelial cells (HUVEC); actives raise or lower the signal
Method in brief: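 E-selectin ELISA readout, fitted bidirectionally relative to DMSO, taken 24 h post-dosing in HUVEC cultures of the 3C system. Overt cytotoxicity tracked with sulforhodamine B staining of parallel wells.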

[4] = read-out: Interleukin-1 alpha (IL1a), IL1A (gene 3552); test: BSK_BE3C_IL1a: BioMAP Diversity Plus: BE3C Assay for Interleukin-1 alpha (IL1a) Biomarker Activity (AID 2283016); conditions: primary human bronchial epithelial cells; actives raise or lower the signal
Method in brief: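 ELISA read-out of IL-1a from human lung bronchial epithelial primary cells, 24 h post-dose. Gain or loss of signal fitted relative to DMSO negative control.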

[5] = read-out: Monocyte Chemoattractant Protein-1 (MCP1), CCL2 (gene 6347); test: BSK_3C_MCP1: BioMAP Diversity Plus: 3C Assay for Monocyte Chemoattractant Protein-1 (MCP1) Biomarker Activity (AID 2283017); conditions: primary human endothelial cells (HUVEC); actives raise or lower the signal
Method in brief: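 MCP-1 was measured by ELISA 24 h after dosing in primary HUVEC 3C cultures and fitted in both directions relative to DMSO; cytotoxicity was checked by SRB total-protein staining in parallel wells.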

[6] = read-out: Monocyte Chemoattractant Protein-1 (MCP1), CCL2 (gene 6347); test: BSK_4H_MCP1: BioMAP Diversity Plus: 4H Assay for Monocyte Chemoattractant Protein-1 (MCP1) Biomarker Activity (AID 2283018); conditions: primary human endothelial cells (HUVEC); actives raise or lower the signal
Method in brief: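 HUVEC primary cells, 24 h post-dose, MCP-1 by ELISA. Gain or loss of signal fitted bidirectionally vs DMSO baseline. Cytotoxicity: SRB stain (0.1% after 10% TCA fixation), read 560 nm, parallel cultures.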

[7] = read-out: Human Leukocyte Antigen - DR isotype (HLADR), HLA-DRA (gene 3122); test: BSK_3C_HLADR: BioMAP Diversity Plus: 3C Assay for Human Leukocyte Antigen - DR isotype (HLADR) Biomarker Activity (AID 2283019); conditions: primary human endothelial cells (HUVEC); actives raise or lower the signal
Method in brief: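 Bidirectional fitting against DMSO was applied to the HLA-DR ELISA signal from human umbilical vein endothelial cells, 24 h post-dose. Cytotoxicity came from parallel SRB total-protein staining; 3C proliferation was counted by SRB at 48 h.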

[8] = read-out: Interleukin-8 (IL8), CXCL8 (gene 3576); test: BSK_3C_IL8: BioMAP Diversity Plus: 3C Assay for Interleukin-8 (IL8) Biomarker Activity (AID 2283020); conditions: primary human endothelial cells (HUVEC); actives raise or lower the signal
Method in brief: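 HUVEC, 3C stimulation; 24 h compound exposure; IL-8 read by ELISA; gain or loss of signal fitted relative to DMSO control.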

[9] = read-out: Monokine induced gamma interferon (MIG), CXCL9 (gene 4283); test: BSK_3C_MIG: BioMAP Diversity Plus: 3C Assay for Monokine induced gamma interferon (MIG) Biomarker Activity (AID 2283021); conditions: primary human endothelial cells (HUVEC); actives raise or lower the signal;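 on AC50: MIG protein level measured by immunoassay in the treated endothelial cultures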
Method in brief: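 HUVEC, 3C system; 24 h chemical exposure; MIG by ELISA; bidirectional fit vs DMSO baseline.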

[10] = target: human Vitamin D Receptor (VDR), VDR (gene 7421) (UniProt P11473); test: ATG_VDR_TRANS: Attagene TRANS-FACTORIAL HepG2 Assay for human Vitamin D Receptor (VDR) (AID 2283022; active means hit-call score of the fitted dose curve at least 0.9, where 1 is the maximum)
Sequence of human Vitamin D Receptor (VDR), VDR (gene 7421) (P11473 whole entry, looked up, the tested form may be a part): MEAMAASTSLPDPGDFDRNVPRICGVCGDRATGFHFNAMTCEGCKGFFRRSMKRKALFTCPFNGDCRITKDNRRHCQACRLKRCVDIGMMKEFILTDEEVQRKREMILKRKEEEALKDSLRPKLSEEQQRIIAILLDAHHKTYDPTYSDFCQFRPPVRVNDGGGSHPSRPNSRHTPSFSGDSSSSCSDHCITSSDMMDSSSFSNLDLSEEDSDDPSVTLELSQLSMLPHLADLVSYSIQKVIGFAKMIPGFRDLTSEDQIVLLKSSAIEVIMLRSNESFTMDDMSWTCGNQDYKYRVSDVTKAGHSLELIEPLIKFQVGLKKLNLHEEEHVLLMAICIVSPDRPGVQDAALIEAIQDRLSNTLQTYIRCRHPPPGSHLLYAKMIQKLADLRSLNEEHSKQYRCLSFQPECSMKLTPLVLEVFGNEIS
Method in brief: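 Transactivation by an exogenous VDR-Gal4 chimera in transiently transfected HepG2 cells was measured as reporter transcript level 24 hours after chemical treatment. RT-PCR products were analysed by capillary electrophoresis and fitted in the positive direction relative to DMSO.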

[11] = BSK_3C_SRB: Viability Assessment in the BioMAP Diversity Plus: 3C Assay (AID 2283023); conditions: primary human endothelial cells (HUVEC);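 further: fitted both ways against DMSO so a hit may be signal rise or drop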
Method in brief: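 Cytotoxicity readout in parallel HUVEC 3C cultures: after 24 h compound exposure, cells fixed with 10% TCA, stained with 0.1% SRB and read at 560 nm. Gain or loss relative to DMSO fitted.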

[12] = read-out: Matrix Metallopeptidase 1 (MMP1), MMP1 (gene 4312); test: BSK_BE3C_MMP1: BioMAP Diversity Plus: BE3C Assay for Matrix Metallopeptidase 1 (MMP1) Biomarker Activity (AID 2283024); conditions: primary human bronchial epithelial cells; actives raise or lower the signal
Method in brief: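 ELISA read-out of MMP1 in human lung bronchial epithelial primary cultures, 24 h post-dose; bidirectional curve fit vs DMSO baseline, gain or loss of signal scored.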

[13] = BSK_3C_Vis: BioMAP Diversity Plus: 3C Assay for Morphology Visualization (AID 2283025); conditions: primary human endothelial cells (HUVEC);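 further: fitted both ways so gain or loss versus DMSO counts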;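 on AC50: light microscopy image of cell morphology used as background control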
Method in brief: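 HUVEC, 3C system; light microscopy of morphology at 24 h post-dose. Bidirectional fit vs DMSO baseline. Secondary readout, background-control function.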

[14] = read-out: Pselectin, SELP (gene 6403); test: BSK_4H_Pselectin: BioMAP Diversity Plus: 4H Assay for Pselectin Biomarker Activity (AID 2283026); conditions: primary human endothelial cells (HUVEC); actives raise or lower the signal
Method in brief: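 HUVEC, 24 h chemical exposure; P-selectin read by ELISA. Bidirectional curve fit vs DMSO baseline; gain or loss of signal scored.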

[15] = BSK_BE3C_SRB: Viability Assessment in the BioMAP Diversity Plus: BE3C Assay (AID 2283028); conditions: primary human bronchial epithelial cells;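 on AC50: fitted both ways so AC50 may mark signal gain or loss versus DMSO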
Method in brief: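 Cytotoxicity read-out: SRB (0.1%) staining of TCA-fixed (10%) human lung bronchial epithelial cells, absorbance 560 nm, 24 h post-dosing. Curves fitted both directions relative to DMSO.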

[16] = read-out: Thrombomodulin, THBD (gene 7056); test: BSK_3C_Thrombomodulin: BioMAP Diversity Plus: 3C Assay for Thrombomodulin Biomarker Activity (AID 2283029); conditions: primary human endothelial cells (HUVEC); actives raise or lower the signal
Method in brief: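 HUVEC, 3C conditions; compound 24 h; thrombomodulin by ELISA; bidirectional curve fit vs DMSO baseline; parallel SRB total-protein staining for cytotoxicity.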

[17] = read-out: Urokinase-type plasminogen activator receptor (uPAR), PLAUR (gene 5329); test: BSK_4H_uPAR: BioMAP Diversity Plus: 4H Assay for Urokinase-type plasminogen activator receptor (uPAR) Biomarker Activity (AID 2283030); conditions: primary human endothelial cells (HUVEC); actives raise or lower the signal
Method in brief: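 uPAR level read by ELISA on HUVEC cultures (BioMAP 4H) 24 h post-dosing, analyzed for gain or loss relative to DMSO. Parallel SRB staining assessed overt cytotoxicity.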

[18] = BSK_4H_SRB: Viability Assessment in the BioMAP Diversity Plus: 4H Assay (AID 2283027); conditions: primary human endothelial cells (HUVEC);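 further: cells exposed to compound for 24 h before staining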;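 on AC50: curves fitted both ways versus DMSO so AC50 may be loss or gain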
Method in brief: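 Cytotoxicity read-out in primary human endothelial cells: after 24 h compound exposure, cells were TCA-fixed (10%), stained with 0.1% SRB and absorbance taken at 560 nm. Values fitted in both directions relative to DMSO.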

[19] = target: human Retinoid X Receptor beta (RXRb), RXRB (gene 6257) (UniProt P28702); test: ATG_RXRb_TRANS: Attagene TRANS-FACTORIAL HepG2 Assay for human Retinoid X Receptor beta (RXRb) (AID 2283013; active means hit-call score of the fitted dose curve at least 0.9, where 1 is the maximum)
Sequence of human Retinoid X Receptor beta (RXRb), RXRB (gene 6257) (P28702 whole entry, looked up, the tested form may be a part): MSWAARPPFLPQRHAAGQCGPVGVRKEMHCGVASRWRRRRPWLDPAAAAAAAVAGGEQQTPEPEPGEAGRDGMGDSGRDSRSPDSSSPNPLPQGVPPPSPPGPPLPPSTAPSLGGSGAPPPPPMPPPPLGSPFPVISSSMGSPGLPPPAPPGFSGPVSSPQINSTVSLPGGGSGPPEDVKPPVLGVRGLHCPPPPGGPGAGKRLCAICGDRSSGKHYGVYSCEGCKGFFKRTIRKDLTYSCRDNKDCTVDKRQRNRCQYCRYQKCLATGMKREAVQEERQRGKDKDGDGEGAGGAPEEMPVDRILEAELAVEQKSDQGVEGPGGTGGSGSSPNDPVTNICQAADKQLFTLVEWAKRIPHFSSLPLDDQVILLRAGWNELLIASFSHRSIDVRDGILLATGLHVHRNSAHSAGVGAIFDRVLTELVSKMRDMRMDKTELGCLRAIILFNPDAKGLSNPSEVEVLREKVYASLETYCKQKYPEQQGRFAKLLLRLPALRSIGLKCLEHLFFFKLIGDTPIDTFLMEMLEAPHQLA
Method in brief: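 Read-out: reporter mRNA induction via RT-PCR plus capillary electrophoresis fluorescence, analysed as signal increase relative to DMSO. Cells were human HepG2, transiently transfected with GAL4-UAS reporter constructs and chimeric receptor-Gal4 fusions, dosed for 24 h.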

Measured: AC50

Sequence of E-selectin (Homo sapiens) (P16581 whole entry, looked up): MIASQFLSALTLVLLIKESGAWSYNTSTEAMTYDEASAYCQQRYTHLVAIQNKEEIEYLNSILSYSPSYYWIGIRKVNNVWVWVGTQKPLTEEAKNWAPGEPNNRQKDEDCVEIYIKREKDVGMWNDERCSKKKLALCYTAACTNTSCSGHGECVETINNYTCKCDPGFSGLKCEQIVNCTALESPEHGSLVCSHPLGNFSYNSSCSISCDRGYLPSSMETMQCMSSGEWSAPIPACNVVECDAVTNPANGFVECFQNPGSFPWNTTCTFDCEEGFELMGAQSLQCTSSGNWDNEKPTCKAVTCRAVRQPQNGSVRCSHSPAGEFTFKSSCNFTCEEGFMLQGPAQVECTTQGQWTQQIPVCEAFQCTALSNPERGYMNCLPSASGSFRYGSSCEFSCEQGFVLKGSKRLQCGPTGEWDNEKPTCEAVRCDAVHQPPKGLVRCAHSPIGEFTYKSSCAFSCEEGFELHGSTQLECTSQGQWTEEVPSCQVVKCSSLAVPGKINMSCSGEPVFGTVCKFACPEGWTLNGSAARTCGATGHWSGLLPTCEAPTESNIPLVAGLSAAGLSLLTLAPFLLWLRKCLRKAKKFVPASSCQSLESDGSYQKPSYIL

CC1(C)CON(Cc2ccccc2Cl)C1=O
not listed: [18] | [19]
inactive: all other assays above

C=CCOC(=O)C(C)(C)OC(=O)c1cc(-n2c(=O)cc(C(F)(F)F)n(C)c2=O)ccc1Cl
active: [7] 14.7 µM | [17] 6.97 µM
not listed: [1] | [10] | [18] | [19]
inactive: all other assays above

COCC(C)N(C(=O)CCl)c1c(C)csc1C (stereo unspecified)
inactive: [1] | [2] | [3] | [4] | [5] | [6] | [7] | [8] | [9] | [10] | [11] | [12] | [13] | [14] | [18] | [15] | [16] | [17]
active: [13] 39 µM | [14] 14.6 µM

OC(c1ccc(Cl)cc1)(c1ccc(Cl)cc1)C(Cl)(Cl)Cl
active: [3] 13.8 µM | [4] 15.1 µM | [5] 29.3 µM | [6] 13.8 µM | [7] 12 µM | [8] 15.3 µM | [9] 30.3 µM | [11] 21.2 µM | [12] 34.1 µM | [13] 16.3 µM | [14] 17.3 µM | [18] 28.6 µM | [15] 12.9 µM | [16] 0.258 µM | [17] 31.4 µM
inactive: [19] | [10]

O=C1C2CC=CCC2C(=O)N1SC(Cl)(Cl)Cl (stereo unspecified)
active: [4] 11.2 µM | [7] 36.7 µM | [12] 12.1 µM | [13] 39 µM | [14] 23.9 µM
not listed: [1] | [10]
inactive: all other assays above
